Test results: PubChem BioAssay AID1851 (National Center for Advancing Translational Sciences (NCATS), 2009)
The whole screen tested about 16,000 compounds, of which about 5,800 (36%) were called active. Roughly 23% stayed inconclusive and do not appear here. Some of the results follow. A number with no mark means an inactive call. The call rests on the fitted dose curve; in most records, active means well fitted curve in the direction sought with a large enough effect; inconclusive means small, poorly fitted or top-dose-only effect, or effect the other way; inactive means no such curve, though single readings can be large or run the other way.
On the % scale 0 is the no-effect control and ±100 the full control effect.

These compounds were tested against Cytochrome P450 2C19 (Homo sapiens) (UniProt P33261) (assay: Cytochrome panel assay with activity outcomes). Conditions: recombinant CYP, pro-luciferin dealkylation, luminescence, p450-cyp2c19; series mostly up to 57.1 µM; activity, negative = inhibition: at the top concentration.
Sequence of Cytochrome P450 2C19 (Homo sapiens) (P33261 whole entry, looked up): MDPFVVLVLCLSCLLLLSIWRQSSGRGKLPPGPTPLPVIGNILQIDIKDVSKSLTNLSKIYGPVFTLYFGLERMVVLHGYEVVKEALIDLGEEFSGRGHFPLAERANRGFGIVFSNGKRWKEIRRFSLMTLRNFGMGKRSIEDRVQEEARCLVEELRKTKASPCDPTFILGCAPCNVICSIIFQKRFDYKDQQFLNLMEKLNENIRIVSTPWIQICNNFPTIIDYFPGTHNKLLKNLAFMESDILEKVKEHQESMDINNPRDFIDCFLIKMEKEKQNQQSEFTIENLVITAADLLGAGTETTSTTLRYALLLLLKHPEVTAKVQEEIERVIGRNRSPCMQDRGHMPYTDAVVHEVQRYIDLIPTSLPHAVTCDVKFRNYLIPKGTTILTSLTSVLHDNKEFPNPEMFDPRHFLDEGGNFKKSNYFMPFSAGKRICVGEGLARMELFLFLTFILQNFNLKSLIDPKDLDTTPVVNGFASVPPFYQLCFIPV
For `CCOC(=O)/C(C#N)=C1/SC(CC)C(=O)N1c1ccc(Br)cc1` (stereo unspecified), the AC50 was 1.58 µM (active).
For `CCOC(=O)/C(C#N)=C1/C=CN(C)C=N1`, the “activity, negative = inhibition” value was 10.6%.
For `CC(C)OCCCn1c(=S)[nH]c2ncccc2c1=O`, the AC50 was 14.1 µM (active).
`Cn1c(=O)c2[nH]c(SCc3ccccn3)nc2n(C)c1=S` was tested, and the activity, negative = inhibition was 29.1% [at 11.4 µM].
`COCCNC(=O)COC(=O)/C=C/c1cnc2ccccc2n1` was tested, and the AC50 was 22.4 µM (active).
Compound `CC(C)(C)CC(C)(C)c1cc(O)c(O)c(CN2CCCCC2)c1` has an activity, negative = inhibition of -5.03% [at 11.4 µM].
In the case of `O=C1C=C(Nc2ccc(Cl)cc2)CC(c2ccc(Cl)cc2)C1` (stereo unspecified), the AC50 is reported as 1.58 µM (active).
In the case of `Cn1c(/C=C/c2ccc([N+](=O)[O-])o2)nc2ccccc2c1=O`, the AC50 is reported as 14.1 µM (active).
In the case of `O=C1O[C@H](CN2CCOCC2)CN1/N=C\c1ccc([N+](=O)[O-])o1`, the “activity, negative = inhibition” value is reported as 8.96% [at 25.6 µM].
With `Cn1c(=O)c2[nH]cnc2n(C)c1=O` the “activity, negative = inhibition” value was -6.84% [at 25.6 µM].
In the case of `CCCN1C[C@@H](CSC)C[C@H]2c3cccc4[nH]cc(c34)C[C@@H]21`, the “activity, negative = inhibition” value is reported as 43.8%.
`CC(=O)OC[C@@H]1O[C@@H](O/N=C2/C[C@@H](O)[C@@H](O)[C@@H]3[C@@H]4C(=O)N(C5CCCCC5)C(=O)[C@H]4CC[C@H]23)[C@H](OC(C)=O)[C@H](OC(C)=O)[C@@H]1OC(C)=O` showed an activity, negative = inhibition of 9.71% [at 11.4 µM].
With `COCCNc1nc(-c2ccccc2C(F)(F)F)nc2ccccc12` the AC50 was 20 µM (active).
With `Cn1ncc(Cl)c1C(=O)Nc1cccnc1` the “activity, negative = inhibition” value was -28.6%.
`O=C(O)C[n+]1ccccc1` was tested, and the activity, negative = inhibition was -3.69% [at 11.4 µM].
With `Cc1cccc(NC(=O)CCCN2C(=O)c3cccc4cccc(c34)C2=O)c1` the AC50 was 14.1 µM (active).
`N#C/C(=C\N1CCNC1=S)C(=O)c1ccc2ccccc2c1` showed an activity, negative = inhibition of -10.2% [at 11.4 µM].
`Cc1ccccc1OC/C(O)=C(\C#N)c1nc2ccccc2[nH]1` was tested, and the “activity, negative = inhibition” value was -17.2%.
In the case of `C[C@@H](C(=O)Nc1ccc2ccccc2c1)[C@@H]1C[C@@]1(C)[C@@H](NS(=O)(=O)c1ccc(-c2ccccc2)cc1)c1ccccc1`, the “activity, negative = inhibition” value is reported as 5.27%.
In the case of `O=C(Nc1ccc2nc(SCc3ccc(Cl)cc3)sc2c1)c1ccccc1C(=O)N1CCOCC1`, the AC50 is reported as 3.98 µM (active).
`Cc1nc2cnc(Nc3ccccc3)nc2n(C)c1=O` was tested, and the “activity, negative = inhibition” value was -7.31%.
In the case of `COc1cccc(-c2nc(NCc3cccnc3)c3ccccc3n2)c1`, the AC50 is reported as 25.1 µM (active).
In the case of `COc1ccc2[nH]cc(CCNc3ccnc(-c4ccoc4)n3)c2c1`, the AC50 is reported as 0.501 µM (active).
`CCn1c(CC(=O)Nc2ccc(C)cc2)nnc1SCC(=O)Nc1nc(C)cs1` was tested, and the “activity, negative = inhibition” value was 1%.
`COc1cccc(-c2nc(Nc3ccncc3)c3ccccc3n2)c1` was tested, and the AC50 was 3.16 µM (active).
`COC(=O)c1cnn(C(=O)c2ccccc2Br)c1N` was tested, and the AC50 was 8.91 µM (active).
With `CCCCOC(=O)Nc1ccc(C)c(Cl)c1` the AC50 was 2 µM (active).
With `C/C(=N\NC(=O)CC1N=C(Cc2ccccc2)NNC1=O)c1ccc(Cl)cc1Cl` (stereo unspecified) the AC50 was 28.2 µM (active).
`CC1=NN(c2ccc(S(=O)(=O)O)cc2)C(=O)/C1=C\c1ccc(Cl)cc1` was tested, and the activity, negative = inhibition was -11.1% [at 11.4 µM].
For `OCCN=C1CCCc2c1[nH]c1ccc(Br)cc21`, the “activity, negative = inhibition” value was -15.8%.
`Cc1ccc(C2C(=O)N(C3CCCC3)CC(=O)N2CC2COc3ccccc3O2)cc1` (stereo unspecified) was tested, and the AC50 was 6.31 µM (active).
For `COC(=O)c1ccccc1NC(=O)c1ccc(COc2ccc(C)c(C)c2)o1`, the AC50 was 2 µM (active).
`COc1cccc(Cn2c(NCc3cccnc3)nc3c2c(=O)n(C)c(=O)n3C)c1` was tested, and the AC50 was 17.8 µM (active).
With `NNC(=O)CNc1cccc(Br)c1` the “activity, negative = inhibition” value was -2.2% [at 11.4 µM].
`CN(C)c1cc(-c2cccc(NS(C)(=O)=O)c2)ncn1` was tested, and the “activity, negative = inhibition” value was -19%.
Compound `COc1ccc(C(=O)[C@H](Br)[C@H](Br)C(=O)O)cc1` has an activity, negative = inhibition of -1.07% [at 11.4 µM].
In the case of `CC[C@]1(O)C[C@@H]2CN(CCc3c([nH]c4ccccc34)[C@](C(=O)OC)(c3cc4c(cc3OC)N(C)[C@H]3[C@](O)(C(=O)OC)[C@@H](C(=O)OC)[C@@]5(CC)C=CCN6CC[C@@]43[C@@H]65)C2)C1`, the “activity, negative = inhibition” value is reported as -25.1%.
For `Nc1ccc(S(=O)(=O)Nc2ncccn2)cc1`, the “activity, negative = inhibition” value was 25.6% [at 25.6 µM].
For `O=c1c(-c2cccc(Cl)c2)nc2cncnc2n1Cc1ccccc1Cl`, the AC50 was 5.01 µM (active).
With `O=C(Oc1ccccc1)N1CCC2(CCCN(c3ccccc3)C2)CC1` the AC50 was 15.8 µM (active).
For `O=S(=O)(c1ccc(F)cc1)N1CC2CCCN2c2ccc(C(F)(F)F)cc21` (stereo unspecified), the AC50 was 2.24 µM (active).
`COC(=O)C/C=C\[C@@H](C)[C@@H](/C=N\O[C@@H](C)CN1CCCCc2nc(C)c(C)cc21)NS(=O)(=O)c1ccc(C)cc1` showed an activity, negative = inhibition of -9.76% [at 11.4 µM].
With `CCSc1nnc(NC(=O)CSc2nc3c(cc2C#N)CCCC3)s1` the AC50 was 2.82 µM (active).
`CC(C)CO/N=C1/C[C@@H](O)[C@@H](O)[C@@H]2[C@@H]3C(=O)N(Cc4ccc5c(c4)OCO5)C(=O)[C@H]3CC[C@@H]12` was tested, and the “activity, negative = inhibition” value was -22.9% [at 11.4 µM].
`Cc1ccc(Sc2cc(Cl)nc(N)n2)cc1` was tested, and the “activity, negative = inhibition” value was 15.3%.
In the case of `N[C@H](C(=O)O)[C@H](O)C(=O)O`, the “activity, negative = inhibition” value is reported as -18%.
`CN1CCN(NC(=O)c2ccccc2F)CC1` was tested, and the “activity, negative = inhibition” value was 2.59%.
`Cn1cc(-c2nc3cnc(Oc4cccc(Cl)c4)nc3n(CCC#N)c2=O)c2ccccc21` was tested, and the “activity, negative = inhibition” value was -28%.
`CCOC(=O)CN(C(=O)CCC(=O)Nc1cc(C)on1)C(C(=O)NC1CCCC1)c1cccnc1` (stereo unspecified) was tested, and the AC50 was 28.2 µM (active).
For `C[C@@H](NCc1cc(Br)cc2[nH]c(=O)c(=O)[nH]c12)P(=O)(O)O`, the “activity, negative = inhibition” value was 19.9%.
For `CCCCOc1ccc(OC(=O)c2cccnc2)cc1`, the AC50 was 17.8 µM (active).
With `NC(=O)CNC(=O)[C@@H]1CC2(CC(c3ccc(Cl)cc3)=NO2)CN1C(=O)c1ccccc1` (stereo partly specified) the “activity, negative = inhibition” value was 2.94%.
With `CC(=O)N1CCC2(CC1)CN(c1ccncc1)C2` the “activity, negative = inhibition” value was 30.5%.
In the case of `O=C(NNC(=S)Nc1ccccc1)C1CC1`, the “activity, negative = inhibition” value is reported as -32.8%.
With `O=C(CN1CCN(S(=O)(=O)c2ccccc2)CC1)NC(=O)NCc1ccccc1` the “activity, negative = inhibition” value was -24%.
For `S[C@@H]1CCCN(Cc2ccccc2)C1`, the AC50 was 3.16 µM (active).
`O=C(CSCc1ccccc1)Nc1ccc(S(=O)(=O)N2CCOCC2)cc1` was tested, and the AC50 was 17.8 µM (active).
For `Oc1ccc([C@@H]2CNCc3sccc32)cc1O`, the “activity, negative = inhibition” value was 10.2%.
`CC[N+](C)(CC)CCC[n+]1c(-c2ccccc2)c2cc(N)ccc2c2ccc(N)cc21` was tested, and the AC50 was 1.58 µM (active).
`CCCC/C=C/C(NC(=O)Oc1cccc(C(F)(F)F)c1)c1ccccc1` (stereo unspecified) was tested, and the AC50 was 3.16 µM (active).
`Cc1cc(C)c(NC(=O)NC(=O)c2ccc(F)cc2)c(C)n1` was tested, and the “activity, negative = inhibition” value was -22.5%.
`CCOC(=O)C1=C(C)N=C2c3ccccc3C(=O)C2C1c1ccc(Cl)cc1` (stereo unspecified) was tested, and the AC50 was 0.631 µM (active).
In the case of `CC(=O)NNC(=O)CCC(=O)Nc1ccccc1`, the “activity, negative = inhibition” value is reported as 11.8%.
For `COc1ccc(CONS(=O)(=O)c2ccc(NC(C)=O)cc2)cc1Cl`, the AC50 was 2.24 µM (active).
In the case of `Cn1nc(C(F)(F)F)c(/C=N/OCc2c(Cl)cccc2Cl)c1Cl`, the AC50 is reported as 0.282 µM (active).
`N#Cc1cccc(-c2nccc(NCc3ccccc3)n2)c1` was tested, and the AC50 was 10 µM (active).
With `CSc1nc2c(c(=O)[nH]1)C(c1ccncc1)C(C(=O)OC(C)C)=C(C)N2` (stereo unspecified) the AC50 was 1.12 µM (active).
With `CC(Sc1nnc(Cc2cccs2)n1C1CCCCC1)C(N)=O` (stereo unspecified) the AC50 was 39.8 µM (active).
`Cc1ccc(/C=C2\SC(=S)N(CCCC(=O)Nc3ccccn3)C2=O)cc1` was tested, and the AC50 was 10 µM (active).
In the case of `Cc1ccc(C(C(=O)NCc2ccco2)N(C(=O)CNC(=O)c2cccs2)c2ccc(C)cc2C)cc1` (stereo unspecified), the AC50 is reported as 1.12 µM (active).
`Nc1ccccc1CCCC(=O)O` was tested, and the activity, negative = inhibition was -13.9% [at 11.4 µM].
With `CCOc1c2ccc(C(=O)NCc3cc(C(F)(F)F)cc(C(F)(F)F)c3)cc2nn1C` the AC50 was 28.2 µM (active).
For `CCCn1cnc2c1c(=O)n(CCCCC(C)=O)c(=O)n2C`, the “activity, negative = inhibition” value was 44.8%.
`CC(C)=NNc1ncnc2nc[nH]c12` gave an activity, negative = inhibition of 43.1% [at 11.4 µM].
`COC(=O)COc1ccc(/C=C2/SC(=O)N(CC(=O)N3CCCC3)C2=O)cc1Br` was tested, and the “activity, negative = inhibition” value was -5.79%.
`Nc1nonc1-n1nncc1-c1ccccc1` was tested, and the AC50 was 6.31 µM (active).
With `CN(CCOc1ccc(C[C@H](Nc2ccccc2C(=O)c2ccccc2)C(=O)O)cc1)c1ccccn1` the AC50 was 3.98 µM (active).
`Cn1c(=O)c(-c2ccc(F)c(F)c2)nc2cncnc21` was tested, and the “activity, negative = inhibition” value was -43.5%.
With `COc1ccccc1CNc1ccnc(-c2ccc3c(c2)OCO3)n1` the AC50 was 3.16 µM (active).
For `CCOC(=O)c1[nH]c(C)c(/C(O)=C2\C(=O)C(=O)N(CCN3CCOCC3)C2c2cccs2)c1C` (stereo unspecified), the AC50 was 8.91 µM (active).
`O=C(Nc1cccc(Br)c1)/C(=C\c1cccnc1)NC(=O)c1ccco1` was tested, and the “activity, negative = inhibition” value was -17.1%.
For `COc1ccc(NC(=O)N2CC3(CCN(C(=O)c4ccco4)CC3)C2)cc1`, the “activity, negative = inhibition” value was -32.6%.
Compound `CC(C)(N)C(=O)N[C@@H]1C(=O)N2[C@@H]1SC(C)(C)[C@H]2C(=O)O` has an activity, negative = inhibition of 2.03% [at 11.4 µM].
`C/C(CCC(=O)OC[C@@H]1O[C@H](C#Cc2ccccc2)C=C[C@@H]1Oc1ccc(C)cc1)=N/O[C@@H](C)CN1CCCc2nc(C)c(C)cc21` was tested, and the AC50 was 3.16 µM (active).
With `COc1ccc2c(c1)c(CC(=O)O)c(C)n2Cc1ccc(Cl)cc1` the AC50 was 10 µM (active).
For `CC1(C)CCCN(C(=O)N2c3ccccc3Sc3ccccc32)C1`, the AC50 was 0.562 µM (active).
With `O=C(CCN1C(=O)S/C(=C\c2ccccc2)C1=O)Nc1ccc(S(=O)(=O)Nc2nccs2)cc1` the AC50 was 5.01 µM (active).
For `CC(=O)NCCNc1ncncc1-c1ccccc1CN(C)C`, the “activity, negative = inhibition” value was -8.79%.
With `Cc1ccccc1NC(=O)c1cnc(Nc2nc3ccccc3s2)nc1C` the “activity, negative = inhibition” value was -11.9%.
In the case of `O=C(C/C=N/OCc1ccc(F)cc1Cl)c1cnc(-c2ccccc2)s1`, the AC50 is reported as 1.26 µM (active).
`O=[N+]([O-])c1ccc(NN=C2c3ccccc3Cc3ccccc32)c([N+](=O)[O-])c1` gave an activity, negative = inhibition of -15.8% [at 11.4 µM].
For `COc1ccc(C(=O)NC(=S)NCc2ccccc2)cc1`, the AC50 was 5.01 µM (active).
`COc1cc(/C=C(\C#N)C(N)=O)cc(CSc2nc3ccccc3s2)c1O` was tested, and the AC50 was 3.16 µM (active).
In the case of `COc1ccc(/C=N/NC(=S)NC2CCS(=O)(=O)C2)cc1OC` (stereo unspecified), the “activity, negative = inhibition” value is reported as -2.49%.
With `CCc1ccccc1NC(=O)c1nnn(CC(=O)Nc2ccccc2C)c1N` the “activity, negative = inhibition” value was -8.56%.
`O=C(CC(c1ccccc1)c1ccccc1)NCC1CCCO1` (stereo unspecified) was tested, and the AC50 was 14.1 µM (active).
